According to the antibiotic and cytotoxicity screens of Wong et al. (2023):
Among all 39,000 compounds or so, about 3,300 (8.5%) were called active. Many of the other results were omitted from the sample, so actives are more common in it than they were.

test system: HepG2; experiment: cytotoxicity call (relative viability < 0.9); settings: 10 µM

Q: Which cytotoxicity call does the source give for `O=c1cc(-c2cccc(O)c2)oc2ccc(O)cc12` here?
A: inactive

Q: For `CC(C)NC(=O)N(C)C[C@@H]1OCCCC[C@H](C)Oc2ccc(NC(=O)Nc3ccc(F)cc3)cc2C(=O)N([C@@H](C)CO)C[C@H]1C`, which cytotoxicity call is on record?
A: inactive

Q: For `C[C@@H]1CN([C@@H](C)CO)C(=O)Cc2cc(NS(=O)(=O)c3ccccc3)ccc2O[C@@H]1CN(C)Cc1ccc(Oc2ccccc2)cc1`, which cytotoxicity call is on record?
A: active

Q: For `CC(=O)O[C@H]1CC[C@]2(C)[C@H]3CC[C@]4(C)C(=CC(=O)O[C@H]4c4ccoc4)[C@]3(C)[C@H](OC(C)=O)C[C@H]2C1(C)C`, which cytotoxicity call is on record?
A: inactive

Q: Which cytotoxicity call does the source give for `Cc1cc(-c2ccc(NN=C3C=Cc4c(S(=O)(=O)O)cc(S(=O)(=O)O)c(N)c4C3=O)c(C)c2)ccc1NN=C1C=Cc2c(S(=O)(=O)O)cc(S(=O)(=O)O)c(N)c2C1=O` here?
A: active

Q: `C[C@@H]1CCCCO[C@H](CN(C)S(=O)(=O)c2ccccc2)[C@H](C)CN([C@H](C)CO)C(=O)c2cc(NS(=O)(=O)c3ccc(Cl)cc3)ccc2O1` was tested. Which cytotoxicity call did it give?
A: inactive

Q: With `CN(C(=O)CN(CCO)CC(=O)N(C)C(C)(C)Cc1ccccc1)C(C)(C)Cc1ccccc1` as the compound, how does the cytotoxicity call read?
A: active

Q: Which cytotoxicity call does the source give for `Cc1cc(O)c(-c2ccc([C@@H](C)CN)cc2)c2c1[nH]c(=O)c1sccc12` here?
A: active

Q: For `O=C(OC[C@H]1O[C@@H](OC(=O)c2cc(O)c(O)c(O)c2)[C@H](OC(=O)c2cc(O)c(O)c(O)c2)[C@@H](OC(=O)c2cc(O)c(O)c(O)c2)[C@@H]1OC(=O)c1cc(O)c(O)c(O)c1)c1cc(O)c(O)c(O)c1`, which cytotoxicity call is on record?
A: active

Q: Which cytotoxicity call does the source give for `COc1ccc(S(=O)(=O)Nc2ccc3c(c2)CC(=O)N([C@H](C)CO)C[C@@H](C)[C@@H](CN(C)Cc2ccc(Oc4ccccc4)cc2)O3)cc1` here?
A: active

Q: How did the cytotoxicity call turn out when `CC1(C)C=C(C(=O)N2CCOCC2)C(C)(C)N1` was run?
A: inactive

Q: Which cytotoxicity call does the source give for `COc1ccc(S(=O)(=O)Nc2ccc3c(c2)C(=O)N([C@@H](C)CO)C[C@@H](C)[C@@H](CN(C)S(=O)(=O)c2cn(C)cn2)OCCCC[C@@H](C)O3)cc1` here?
A: inactive

Q: For `COc1ccc(NC(=O)N(C)C[C@@H]2OCCCC[C@H](C)Oc3ccc(NC(=O)Nc4ccccc4)cc3C(=O)N([C@@H](C)CO)C[C@@H]2C)cc1`, which cytotoxicity call is on record?
A: inactive

Q: Which cytotoxicity call does the source give for `C[C@@H]1CCCCO[C@H](CN(C)Cc2ccc(C(=O)O)cc2)[C@@H](C)CN([C@H](C)CO)C(=O)c2cc(NC(=O)Nc3ccc(F)cc3)ccc2O1` here?
A: inactive

Q: With `Cc1noc(C)c1S(=O)(=O)Nc1ccc2c(c1)CC(=O)N([C@H](C)CO)C[C@@H](C)[C@@H](CN(C)C(=O)Nc1ccccc1)O2` as the compound, how does the cytotoxicity call read?
A: inactive

Q: For `COc1ccc(NC(=O)Nc2cccc3c2O[C@@H](CN(C)Cc2ccc(C(=O)Nc4ccccc4N)cc2)[C@H](C)CN([C@H](C)CO)C3=O)cc1`, which cytotoxicity call is on record?
A: inactive

Q: For `COc1ccc(S(=O)(=O)N(C)C[C@@H]2Oc3ccc(NS(=O)(=O)c4cccs4)cc3C(=O)N([C@H](C)CO)C[C@H]2C)cc1`, which cytotoxicity call is on record?
A: inactive

Q: Which cytotoxicity call does the source give for `C[C@@H]1CCCCO[C@@H](CN(C)C(=O)Nc2ccccc2)[C@H](C)CN([C@@H](C)CO)C(=O)c2cc(NS(=O)(=O)c3cccs3)ccc2O1` here?
A: inactive

Q: With `Cc1ccc(S(=O)(=O)Nc2ccc3c(c2)C(=O)N([C@@H](C)CO)C[C@@H](C)[C@@H](CN(C)S(=O)(=O)c2ccc(F)cc2)O3)cc1` as the compound, how does the cytotoxicity call read?
A: inactive

Q: Which cytotoxicity call does the source give for `C[C@@H]1CN([C@H](C)CO)C(=O)Cc2cc(NC(=O)Nc3cccc4ccccc34)ccc2O[C@H]1CN(C)Cc1ccccc1` here?
A: inactive

Q: With `COc1ccc(NC(=O)Nc2ccc3c(c2)C(=O)N([C@H](C)CO)C[C@@H](C)[C@@H](CN(C)C(=O)Nc2ccc(C(F)(F)F)cc2)O3)cc1` as the compound, how does the cytotoxicity call read?
A: inactive

Q: `C[C@@H]1CCCCO[C@@H](CN(C)Cc2ccc(C(=O)O)cc2)[C@@H](C)CN([C@H](C)CO)C(=O)c2cc(NC(=O)C3CCCCC3)ccc2O1` was tested. Which cytotoxicity call did it give?
A: inactive

Q: How did the cytotoxicity call turn out when `Nc1ncnc2c1ncn2[C@@H]1O[C@H](CO)[C@@H](O)[C@@H]1O` was run?
A: inactive

Q: Which cytotoxicity call does the source give for `C[C@H](CO)N1C[C@H](C)[C@@H](CN(C)C(=O)Nc2cccc3ccccc23)Oc2ccc(NS(=O)(=O)c3ccc(F)cc3)cc2C1=O` here?
A: inactive

Q: `COc1ccc(C=Cc2cc(O)cc(O[C@@H]3O[C@H](CO)[C@@H](O)[C@H](O)[C@H]3O)c2)cc1` was tested. Which cytotoxicity call did it give?
A: inactive

Q: How did the cytotoxicity call turn out when `C[C@H](CO)N1C[C@H](C)[C@H](CN(C)Cc2ccc(Oc3ccccc3)cc2)Oc2c(NC(=O)Nc3cccc4ccccc34)cccc2C1=O` was run?
A: inactive

Q: With `O=C1CN(S(=O)(=O)Cc2ccccc2)C[C@@H]2[C@@H](c3ccc(C#Cc4cccc(F)c4)cc3)[C@@H](CO)N12` as the compound, how does the cytotoxicity call read?
A: active

Q: How did the cytotoxicity call turn out when `C[C@@H]1CCCCO[C@H](CN(C)S(=O)(=O)c2ccccc2)[C@H](C)CN([C@@H](C)CO)C(=O)c2cc(NC(=O)c3ccccc3)ccc2O1` was run?
A: inactive

Q: `C[C@H](CO)N1C[C@H](C)[C@@H](CN(C)Cc2ccc(Cl)c(Cl)c2)Oc2ccc(NC(=O)Nc3ccc(C(F)(F)F)cc3)cc2CC1=O` was tested. Which cytotoxicity call did it give?
A: active

Q: Which cytotoxicity call does the source give for `CO[C@@H](CN(C)C(=O)Nc1ccc(C(F)(F)F)cc1)[C@H](C)CN(Cc1ccccc1Cl)[C@H](C)CO` here?
A: inactive

Q: Which cytotoxicity call does the source give for `C[C@@H]1CCCCO[C@H](CN(C)C(=O)Nc2ccc(F)cc2)[C@@H](C)CN([C@H](C)CO)C(=O)c2cc(NS(=O)(=O)c3ccc(F)cc3)ccc2O1` here?
A: inactive

Q: How did the cytotoxicity call turn out when `Cn1c(=O)[nH]c(=O)c2c(=O)cc[nH]c21` was run?
A: inactive

Q: `COc1ccc(C#Cc2ccc3c(c2)O[C@@H](CN(C)C(=O)c2ccccn2)[C@H](C)CN([C@@H](C)CO)S3(=O)=O)cc1` was tested. Which cytotoxicity call did it give?
A: inactive

Q: `Clc1ccc(COC(Cn2ccnc2)c2ccc(Cl)cc2Cl)c(Cl)c1.O=[N+]([O-])O` (configuration not stated) was tested. Which cytotoxicity call did it give?
A: inactive

Q: With `C[C@@H]1CN([C@@H](C)CO)C(=O)Cc2cc(NC(=O)Nc3cccc4ccccc34)ccc2O[C@@H]1CN(C)Cc1ccc(Oc2ccccc2)cc1` as the compound, how does the cytotoxicity call read?
A: inactive

Q: How did the cytotoxicity call turn out when `C[C@@H]1CN([C@H](C)CO)C(=O)Cc2cc(NC(=O)NC3CCCCC3)ccc2O[C@H]1CN(C)S(=O)(=O)c1cn(C)cn1` was run?
A: inactive

Q: Which cytotoxicity call does the source give for `Cc1cccc(NC(=O)Nc2ccc3c(c2)C(=O)N(C)[C@@H]2CC[C@H](CC(=O)NCc4ccccc4Cl)O[C@H]2CO3)c1` here?
A: inactive

Q: With `COc1ccc(NC(=O)N(C)C[C@@H]2OCc3cnnn3CCCC(=O)N([C@H](C)CO)C[C@H]2C)c(OC)c1` as the compound, how does the cytotoxicity call read?
A: inactive

Q: Which cytotoxicity call does the source give for `Cc1ccc(S(=O)(=O)Nc2ccc3c(c2)C(=O)N([C@@H](C)CO)C[C@H](C)[C@H](CN(C)Cc2ccc(C(F)(F)F)cc2)OCCCC[C@H](C)O3)cc1` here?
A: inactive

Q: For `CCSc1cccc2cccnc12`, which cytotoxicity call is on record?
A: inactive

Q: Which cytotoxicity call does the source give for `COC(=O)c1c2oc(c1C(=O)OC)C(=O)N[C@H](Cc1ccccc1)Cn1cc(nn1)CNC(=O)[C@@H](Cc1ccccc1)NC(=O)N[C@@H](COC(=O)NCCCCCC(=O)NO)CC2` here?
A: inactive

Q: Which cytotoxicity call does the source give for `C[C@H](CO)N1C[C@H](C)[C@@H](CN(C)S(C)(=O)=O)Oc2ccc(NS(=O)(=O)c3ccccc3)cc2C1=O` here?
A: inactive

Q: `C[C@H](CO)N1C[C@H](C)[C@@H](CN(C)C(=O)Nc2cccc3ccccc23)OCCCC[C@H](C)Oc2ccc(NS(=O)(=O)c3cccs3)cc2C1=O` was tested. Which cytotoxicity call did it give?
A: active

Q: How did the cytotoxicity call turn out when `C[C@@H]1CCCCO[C@@H](CN(C)C(=O)CCC(F)(F)F)[C@H](C)CN([C@@H](C)CO)C(=O)c2cc(NC(=O)CCC(F)(F)F)ccc2O1` was run?
A: inactive

Q: For `CC(=O)OC12COC1CC(O)C1(C)C(=O)C(O)C3=C(C)C(OC(=O)C(O)C(NC(=O)OC(C)(C)C)c4ccccc4)CC(O)(C(OC(=O)c4ccccc4)C21)C3(C)C.O.O.O` (configuration not stated), which cytotoxicity call is on record?
A: active

Q: Which cytotoxicity call does the source give for `C[C@H](CO)N1C[C@H](C)[C@@H](CN(C)C(=O)Nc2cccc(Cl)c2Cl)OCc2ccccc2-c2c(n(C)c3ccccc23)C1=O` here?
A: active

Q: How did the cytotoxicity call turn out when `C[C@@H]1CN([C@@H](C)CO)C(=O)c2cc(NC(=O)Nc3ccc(C(F)(F)F)cc3)ccc2O[C@@H](C)CCCCO[C@@H]1CN(C)Cc1ccc2c(c1)OCO2` was run?
A: inactive

Q: For `C[C@@H]1CN([C@H](C)CO)C(=O)c2cc(NC(=O)Cc3ccccc3)ccc2O[C@H]1CN(C)S(=O)(=O)c1ccccc1`, which cytotoxicity call is on record?
A: inactive

Q: `COc1ccc(S(=O)(=O)Nc2ccc3c(c2)CC(=O)N([C@H](C)CO)C[C@H](C)[C@H](CN(C)S(=O)(=O)c2cn(C)cn2)O3)cc1` was tested. Which cytotoxicity call did it give?
A: inactive

Q: How did the cytotoxicity call turn out when `CNC(=O)CN(C#N)c1nc(N(C)C)nc(N(C)C)n1` was run?
A: inactive

Q: How did the cytotoxicity call turn out when `C[C@@H]1CN([C@H](C)CO)C(=O)c2cc(NC(=O)Nc3ccc(C(F)(F)F)cc3)ccc2O[C@@H](C)CCCCO[C@@H]1CN(C)Cc1ccc(Cl)c(Cl)c1` was run?
A: inactive

Q: For `O=C(CCCCCNC(=O)OCc1ccc(CO[C@@H]2C[C@H](C3CCCCC3)C=C(C(=O)N3CCN(Cc4ccccc4)CC3)O2)cc1)NO`, which cytotoxicity call is on record?
A: inactive

Q: How did the cytotoxicity call turn out when `C[C@@H]1CN([C@@H](C)CO)C(=O)c2cc(NC(=O)Nc3ccc(C(F)(F)F)cc3)ccc2O[C@@H]1CN(C)Cc1ccc2c(c1)OCO2` was run?
A: active

Q: How did the cytotoxicity call turn out when `O=C(C[C@H]1C[C@@H]2c3cc(NC(=O)c4ccc5c(c4)OCO5)ccc3O[C@@H]2[C@H](CO)O1)NCc1cccnc1` was run?
A: inactive

Q: How did the cytotoxicity call turn out when `CN(C)CCCC[C@@H]1NC(=O)[C@H]2C[C@@H](C(=O)NCCCCCNC(=O)CS)[C@@H](c3ccc(O)cc3)N2C1=O` was run?
A: inactive

Q: `COc1ccc(CN(C)C[C@H]2OCCCC[C@H](C)Oc3ccc(NC(=O)Nc4ccc5c(c4)OCO5)cc3C(=O)N([C@H](C)CO)C[C@H]2C)cc1` was tested. Which cytotoxicity call did it give?
A: inactive

Q: Which cytotoxicity call does the source give for `COc1ccc(S(=O)(=O)Nc2cccc3c2O[C@@H](CN(C)S(=O)(=O)c2ccc(OC)cc2)[C@@H](C)CN([C@@H](C)CO)C3=O)cc1` here?
A: inactive

Q: How did the cytotoxicity call turn out when `COc1ccc2[nH]c3c(-c4cccc5ccccc45)nccc3c2c1` was run?
A: inactive
